A selection: hits, their analogues and other compounds. The true share with any hit is near 1.1%.
MsrA inh = bovine MsrA enzyme inhibitors, primary screen, biochemical, absorbance, HTS; Methionine sulfoxide reductase A (Bos taurus); purified bovine MsrA, absorbance read-out; inhibition, % at 15.5 µM; 360,000 tested, 0.75% active
PKA-R1A act = activators of PKA-R1A holoenzyme, primary screen, biochemical, fluorescence polarization, Cy5-IP20, bovine R1A, mouse PKAc; cAMP-dependent protein kinase type I-alpha regulatory subunit (Bos taurus) + …; PKA-R1A dissociation; scaled: DMSO 0%, 113 µM cGMP 100%; activation, % at 11.4 µM; 340,000 tested, 0.083% active; AID 504707, 2011;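 active = percent activation above the mean of all tested compounds plus 3 SD, cut at about 19% in these data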;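 note: higher means more PKAc released from R1A so a rise in polarization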
bovine MsrA act = bovine MsrA enzyme activators, primary screen, biochemical, absorbance, HTS | Methionine sulfoxide reductase A (Bos taurus) | purified bovine MsrA, absorbance read-out | activation, % at 10.6 µM | AID 602163, 2012 | 360,000 tested, 0.3% active; in the data active = activation above about 7.5%
PKA-R2B activ = activators of PKA-R2B holoenzyme, primary screen, biochemical, fluorescence polarization, Cy5-IP20, human; 340,000 tested, 0.079% active; AID 504700, 2011; activation, % at 11.4 µM; cAMP-dependent protein kinase catalytic subunit beta (Homo sapiens) + cAMP-dependent …; PKA-R2B holoenzyme dissociation; R2B truncated from residue 108, S112A mutant; 0% DMSO only, 100% 113 µM cGMP;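 active = activation above a cutoff set at the mean over all compounds plus 3 SD, cut at about 18% in these data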;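 note: higher means more holoenzyme dissociation and a rise in polarization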
Target sequence (P31323 whole entry, looked up, other chains not shown, the tested form may be a part): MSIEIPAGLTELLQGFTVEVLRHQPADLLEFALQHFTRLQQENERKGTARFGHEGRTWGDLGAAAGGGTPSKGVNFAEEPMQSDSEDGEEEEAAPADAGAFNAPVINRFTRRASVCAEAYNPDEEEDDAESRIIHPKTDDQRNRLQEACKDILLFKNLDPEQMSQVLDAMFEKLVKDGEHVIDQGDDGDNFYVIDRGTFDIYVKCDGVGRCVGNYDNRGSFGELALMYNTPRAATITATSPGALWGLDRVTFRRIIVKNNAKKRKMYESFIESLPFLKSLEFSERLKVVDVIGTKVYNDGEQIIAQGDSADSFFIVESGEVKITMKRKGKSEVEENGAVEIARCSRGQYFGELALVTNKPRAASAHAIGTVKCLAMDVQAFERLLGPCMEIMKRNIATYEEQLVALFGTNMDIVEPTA
MsrA conf = bovine MsrA inhibitors, retest, confirmation, biochemical, absorbance, HTS. shares compounds with MsrA inh. purified bovine MsrA, absorbance read-out. inhibition, % at 15.5 µM. 2,300 tested, 41% active. AID 651822, 2012;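 note: coupled to thioredoxin reductase with NADPH and selenocystamine and DMSO as substrate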
A number is an active result; n = inactive; x = no result given. Cut-off read from the data, not from the text of the source, unless noted: active = inhibition above about 4.5%; inactive = the rest.

SMILES | MsrA inh | PKA-R1A act | bovine MsrA act | PKA-R2B activ | MsrA conf
COc1ccc(-c2cc3ccc(OCc4nn[nH]n4)cc3oc2=O)cc1OC | 6.5 | n | n | n | n
Oc1ccc(/C=N/N=C/c2ccc(O)c(O)c2)cc1O | 4.7 | n | n | n | 6.4
Cc1ccccc1C1=CC(=O)CC(C)(C)C1=O | n | x | x | x | x
CN(C)c1ccc(/C=N/NC(=O)c2ccccc2Cl)cc1 | 6.3 | n | n | n | 5.0
CCN(CC)c1ccc(C=Nc2ccc(C#N)cc2)c(O)c1 | 7.6 | n | n | n | 5.6
COC(=O)C(Cc1ccccc1)NC(=O)CCNC(=O)c1ccco1 (stereo unspecified) | n | n | n | n | x
CC1Cc2ccccc2N1C1=NS(=O)(=O)c2ccccc21 (stereo unspecified) | n | n | n | n | x
COc1cccc(S(=O)(=O)N(C)C[C@@H]2Oc3ncc(Br)cc3C(=O)N([C@H](C)CO)C[C@@H]2C)c1 | n | x | x | x | x
O=C(O)c1cc([N+](=O)[O-])c(Sc2nc3ccccc3[nH]2)c([N+](=O)[O-])c1 | n | n | n | n | x
CN(C[C@H](Cc1ccccc1)N(C[C@H](Cc1ccccc1)N(CC1(c2ccccc2)CC1)N=O)N=O)N=O | n | n | n | n | x
O=C(CN1C(=O)S/C(=C\c2ccccc2)C1=O)Nc1cc([N+](=O)[O-])ccc1O | 4.8 | n | n | n | 4.6
CCC(CC)=NNc1ccc([N+](=O)[O-])cc1[N+](=O)[O-] | n | n | n | n | x
O=C(CN1C(=O)S/C(=C\C=C\c2ccccc2)C1=O)Nc1ccc(C(=O)O)cc1 | 6.6 | n | n | n | n
CCn1c(C)nc2cc(C(=O)N/N=C/c3ccc(OC)cc3)ccc21 | n | x | n | x | x
COc1cccc(-c2cc(NC=O)c3ncc(-c4cccc(C(=O)NCCN(C)C)c4)n3c2)c1 | n | x | n | x | x
O=C(CCN1C(=O)/C(=C\c2ccccc2)SC1=S)N1CCOCC1 | n | n | n | n | x
CCNC(=O)COC(=O)c1cc(C)n(-c2ccccc2)c1C | n | n | n | n | x
O=C(CCN1C(=O)/C(=C\C=C\c2ccccc2)SC1=S)Nc1ccc(C(=O)O)cc1 | n | n | n | n | x
NC(N)=NC1=NC(=O)/C(=C/c2ccccc2-n2cccn2)S1 | 5.3 | n | n | n | n
O=C1N/C(=C\c2ccc(O)cc2)C(O)=C1C=NCc1ccccc1 | 4.9 | n | n | n | n
O=C(CC1CCCC1)N[C@@H](Cc1cccnc1)C(=O)N1CCC[C@H]1C(=O)NCCc1ccccc1Cl | n | x | x | x | x
Cc1nc(C)c(C(=O)N/N=C/c2cn(C)c3ccccc23)s1 | 5.1 | n | n | n | n
O=C1CC2c3cc(-c4cc5ccccc5o4)ccc3CCN2C(=O)CN1Cc1ccccc1 (stereo unspecified) | n | x | x | x | x
COc1ccc(/C=C/C(=O)N2CCNC(=O)C2)c(OC)c1 | 4.8 | n | n | n | n
CCn1c(C)nc2cc(C(=O)N/N=C/c3ccc(O)cc3)ccc21 | 5.0 | n | n | n | n
SMILES | MsrA inh | PKA-R1A act | bovine MsrA act | PKA-R2B activ | MsrA conf
Cc1ccc(OCC(=O)N(Cc2ccc(N(C)C)cc2)C2CCS(=O)(=O)C2)cc1 (stereo unspecified) | n | n | n | n | x
CCN(CC)c1ccc(C=Nc2ccccc2C)c(O)c1 | 6.5 | n | n | n | n
CCN(CC)c1nc(N)c2c(N)n(-c3ccccc3C)c(=S)c(C#N)c2c1C#N | 8.0 | n | n | n | 9.3
COC1OC(COCc2ccccc2)C2OC(C)(C)OC2C1O (stereo unspecified) | n | x | x | x | x
COc1cc2c(cc1O)CC[n+]1cc3c(OC)c(OC)ccc3cc1-2 | 5.2 | n | n | n | n
Cc1nn(Cc2ccccc2)c(C)c1/C=N/NC(=O)CNc1cccc(C(F)(F)F)c1 | n | n | n | n | x
COc1ccc(/C=C2\Oc3cc(OCC(=O)N4CCC[C@H]4C(=O)O)ccc3C2=O)c(OC)c1 | x | n | n | n | x
CCN(CC)c1ccc(C2NCC(c3ccc([N+](=O)[O-])cc3)O2)cc1 (stereo unspecified) | 5.3 | n | n | n | 4.7
C#CCOC(=O)/C(=C/C=C/c1ccccc1)NC(=O)c1ccccc1 | 5.2 | n | n | n | n
CC(C)=CCC/C(C)=C/CN1C(=O)N(c2ccc(F)cc2)[C@H]2C[C@@H](c3ccccc3)[C@@H](C)[C@@H](C(=O)N3CCOCC3)C[C@H]21 | n | x | x | x | x
Cn1c(=O)c2c(ncn2Cc2ccc(O)c([N+](=O)[O-])c2)n(C)c1=O | n | x | x | x | x
